Data from the supplement of paper PMC8728848.
Shown is part of a subset that was picked to be rich in the strongest signals.

What was measured:
Test in all cases: glycan array binding signal (z-score within array); higher = stronger binding
Settings in all cases: glycan notation: IUPAC condensed, linker removed
[1] = molecular target: Fuc(a1-2)Gal(b1-3)GalNAc(b1-4)[Neu5Ac(a2-3)]Gal(b1-4)Glc
Method in brief: (§1)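 Arrays were curated from the Consortium for Functional Glycomics database, 3228 in total, and kept only where the protein sequence was available. Binding is expressed as a within-array Z-score. This score was averaged across arrays of the same protein sequence at different concentrations or buffers and across linkers, and negative values can be read as non-binding.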

[2] = molecular target: Fuc(a1-2)Gal(b1-3)GlcNAc
Method in brief: as §1

[3] = molecular target: Fuc(a1-2)Gal(b1-3)GlcNAc(b1-2)Man(a1-3)[Fuc(a1-2)Gal(b1-3)GlcNAc(b1-2)Man(a1-6)]Man(b1-4)GlcNAc(b1-4)GlcNAc
Method in brief: as §1

[4] = molecular target: Fuc(a1-2)Gal(b1-4)GlcNAc(b1-3)Gal(b1-4)GlcNAc
Method in brief: as §1

[5] = molecular target: Fuc(a1-2)Gal(b1-4)GlcNAc(b1-3)Gal(b1-4)GlcNAc(b1-2)Man(a1-3)[Fuc(a1-2)Gal(b1-4)GlcNAc(b1-3)Gal(b1-4)GlcNAc(b1-2)Man(a1-6)]Man(b1-4)GlcNAc(b1-4)GlcNAc
Method in brief: as §1

[6] = molecular target: Fuc(a1-2)Gal(b1-4)[Fuc(a1-3)]GlcNAc(b1-3)GalNAc
Method in brief: as §1

[7] = molecular target: Fuc(a1-2)Gal6S(b1-4)Glc6S
Method in brief: as §1

[8] = molecular target: Fuc(a1-2)[Gal(a1-3)]Gal(b1-4)GlcNAc(b1-2)Man(a1-3)[Fuc(a1-2)[Gal(a1-3)]Gal(b1-4)GlcNAc(b1-2)Man(a1-6)]Man(b1-4)GlcNAc(b1-4)GlcNAc
Method in brief: as §1

[9] = molecular target: Fuc(a1-2)[Gal(a1-4)]Gal(b1-4)GlcNAc
Method in brief: as §1

[10] = molecular target: Gal(a1-3)Gal(b1-3)[Fuc(a1-4)]GlcNAc(b1-2)Man(a1-3)[Gal(a1-3)Gal(b1-3)[Fuc(a1-4)]GlcNAc(b1-2)Man(a1-6)]Man(b1-4)GlcNAc(b1-4)GlcNAc
Method in brief: as §1

[11] = molecular target: Gal(a1-3)Gal(b1-4)Glc
Method in brief: as §1

[12] = molecular target: Gal(a1-3)Gal(b1-4)[Fuc(a1-3)]GlcNAc
Method in brief: as §1

[13] = molecular target: Gal(a1-3)GalNAc
Method in brief: as §1

[14] = molecular target: Gal(a1-4)Gal(b1-3)GlcNAc(b1-2)Man(a1-3)[Gal(a1-4)Gal(b1-3)GlcNAc(b1-2)Man(a1-6)]Man(b1-4)GlcNAc(b1-4)GlcNAc
Method in brief: as §1

[15] = molecular target: Gal(a1-4)Gal(b1-4)GlcNAc(b1-2)Man(a1-3)[Gal(a1-4)Gal(b1-4)GlcNAc(b1-2)Man(a1-6)]Man(b1-4)GlcNAc(b1-4)GlcNAc
Method in brief: as §1

[16] = molecular target: Gal(a1-4)Gal(b1-4)GlcNAc(b1-3)Gal(b1-4)Glc
Method in brief: as §1

[17] = molecular target: Gal(b1-3)GlcNAc
Method in brief: as §1

[18] = molecular target: Gal(b1-3)GlcNAc(b1-3)Gal(b1-4)GlcNAc(b1-3)Gal(b1-4)GlcNAc(b1-2)[Gal(b1-3)GlcNAc(b1-3)Gal(b1-4)GlcNAc(b1-3)Gal(b1-4)GlcNAc(b1-6)]Man(a1-6)[Gal(b1-3)GlcNAc(b1-3)Gal(b1-4)GlcNAc(b1-3)Gal(b1-4)GlcNAc(b1-2)Man(a1-3)]Man(b1-4)GlcNAc(b1-4)[Fuc(a1-6)]GlcNAc
Method in brief: as §1

[19] = molecular target: Gal(b1-3)GlcNAc(b1-3)GalNAc
Method in brief: as §1

[20] = molecular target: Gal(b1-3)[Fuc(a1-4)]GlcNAc(b1-6)GalNAc
Method in brief: as §1

[21] = molecular target: Gal(b1-4)GlcNAc(b1-3)Gal(b1-4)GlcNAc(b1-3)Gal(b1-4)GlcNAc(b1-2)[Gal(b1-4)GlcNAc(b1-3)Gal(b1-4)GlcNAc(b1-3)Gal(b1-4)GlcNAc(b1-6)]Man(a1-6)[Gal(b1-4)GlcNAc(b1-3)Gal(b1-4)GlcNAc(b1-3)Gal(b1-4)GlcNAc(b1-2)Man(a1-3)]Man(b1-4)GlcNAc(b1-4)[Fuc(a1-6)]GlcNAc
Method in brief: as §1

[22] = molecular target: Gal(b1-4)GlcNAc(b1-3)Gal(b1-4)GlcNAc(b1-3)Gal(b1-4)GlcNAc(b1-3)Gal(b1-4)GlcNAc(b1-2)[Gal(b1-4)GlcNAc(b1-3)Gal(b1-4)GlcNAc(b1-3)Gal(b1-4)GlcNAc(b1-3)Gal(b1-4)GlcNAc(b1-6)]Man(a1-6)[Gal(b1-4)GlcNAc(b1-3)Gal(b1-4)GlcNAc(b1-3)Gal(b1-4)GlcNAc(b1-3)Gal(b1-4)GlcNAc(b1-2)Man(a1-3)]Man(b1-4)GlcNAc(b1-4)[Fuc(a1-6)]GlcNAc
Method in brief: as §1

[23] = molecular target: Gal(b1-4)GlcNAc(b1-3)Gal(b1-4)GlcNAc(b1-3)Gal(b1-4)GlcNAc(b1-3)Gal(b1-4)GlcNAc(b1-3)Gal(b1-4)GlcNAc(b1-2)Man(a1-3)[Gal(b1-4)GlcNAc(b1-3)Gal(b1-4)GlcNAc(b1-3)Gal(b1-4)GlcNAc(b1-3)Gal(b1-4)GlcNAc(b1-3)Gal(b1-4)GlcNAc(b1-2)Man(a1-6)]Man(b1-4)GlcNAc(b1-4)[Fuc(a1-6)]GlcNAc
Method in brief: as §1

[24] = molecular target: Gal(b1-4)GlcNAc(b1-6)GalNAc
Method in brief: as §1

[25] = molecular target: Gal3S(b1-4)[Fuc(a1-3)]GlcNAc
Method in brief: as §1

[26] = molecular target: Gal3S(b1-4)[Fuc(a1-3)]GlcNAc6S
Method in brief: as §1

[27] = molecular target: GalNAc(b1-4)GlcNAc(b1-2)Man(a1-3)[GalNAc(b1-4)GlcNAc(b1-2)Man(a1-6)]Man(b1-4)GlcNAc(b1-4)GlcNAc
Method in brief: as §1

[28] = molecular target: GalNAc(b1-4)GlcNAc(b1-3)GalNAc(b1-4)GlcNAc
Method in brief: as §1

[29] = molecular target: GlcNAc(a1-4)Gal(b1-4)GlcNAc
Method in brief: as §1

[30] = molecular target: GlcNAc(b1-2)[GlcNAc(b1-4)]Man(a1-3)[GlcNAc(b1-2)Man(a1-6)]Man(b1-4)GlcNAc(b1-4)GlcNAc
Method in brief: as §1

[31] = molecular target: GlcNAc(b1-2)[GlcNAc(b1-4)]Man(a1-3)[GlcNAc(b1-4)][GlcNAc(b1-2)[GlcNAc(b1-6)]Man(a1-6)]Man(b1-4)GlcNAc(b1-4)GlcNAc
Method in brief: as §1

[32] = molecular target: GlcNAc(b1-3)Gal
Method in brief: as §1

[33] = molecular target: GlcNAc(b1-3)Gal(b1-4)GlcNAc
Method in brief: as §1

[34] = molecular target: GlcNAc(b1-3)Gal(b1-4)GlcNAc(b1-3)Gal(b1-4)GlcNAc(b1-3)Gal(b1-4)GlcNAc(b1-2)[GlcNAc(b1-3)Gal(b1-4)GlcNAc(b1-3)Gal(b1-4)GlcNAc(b1-3)Gal(b1-4)GlcNAc(b1-6)]Man(a1-6)[GlcNAc(b1-3)Gal(b1-4)GlcNAc(b1-3)Gal(b1-4)GlcNAc(b1-3)Gal(b1-4)GlcNAc(b1-2)Man(a1-3)]Man(b1-4)GlcNAc(b1-4)[Fuc(a1-6)]GlcNAc
Method in brief: as §1

[35] = molecular target: GlcNAc(b1-3)Gal(b1-4)GlcNAc(b1-3)Gal(b1-4)GlcNAc(b1-3)GalNAc
Method in brief: as §1

[36] = molecular target: Man(a1-2)Man(a1-3)Man
Method in brief: as §1

[37] = molecular target: Man(a1-2)Man(a1-3)[Man(a1-2)Man(a1-6)]Man(a1-6)[Man(a1-2)Man(a1-2)Man(a1-3)]Man(b1-4)GlcNAc(b1-4)GlcNAc
Method in brief: as §1

[38] = molecular target: Man(a1-3)[Man(a1-6)]Man(a1-6)[Man(a1-2)Man(a1-3)]Man(b1-4)GlcNAc(b1-4)GlcNAc
Method in brief: as §1

[39] = molecular target: Neu5Ac(a2-3)Gal(b1-3)GlcNAc
Method in brief: as §1

[40] = molecular target: Neu5Ac(a2-3)Gal(b1-4)Glc
Method in brief: as §1

[41] = molecular target: Neu5Ac(a2-3)Gal(b1-4)GlcNAc(b1-3)Gal(b1-4)GlcNAc(b1-3)GalNAc
Method in brief: as §1

[42] = molecular target: Neu5Ac(a2-3)Gal(b1-4)[Fuc(a1-3)]GlcNAc(b1-3)GalNAc
Method in brief: as §1

[43] = molecular target: Neu5Ac(a2-3)Gal(b1-4)[Fuc(a1-3)]GlcNAc(b1-6)[Neu5Ac(a2-3)Gal(b1-3)]GalNAc
Method in brief: as §1

[44] = molecular target: Neu5Ac(a2-6)Gal
Method in brief: as §1

[45] = molecular target: Neu5Ac(a2-6)Gal(b1-4)GlcNAc(b1-2)Man(a1-3)[Neu5Ac(a2-6)Gal(b1-4)GlcNAc(b1-2)Man(a1-6)]Man(b1-4)GlcNAc(b1-4)GlcNAc
Method in brief: as §1

[46] = molecular target: Neu5Ac(a2-6)Gal(b1-4)GlcNAc(b1-3)Gal(b1-4)GlcNAc
Method in brief: as §1

[47] = molecular target: Neu5Ac(a2-6)Gal(b1-4)GlcNAc(b1-3)Gal(b1-4)GlcNAc(b1-3)Gal(b1-4)GlcNAc(b1-2)Man(a1-3)[Neu5Ac(a2-6)Gal(b1-4)GlcNAc(b1-3)Gal(b1-4)GlcNAc(b1-3)Gal(b1-4)GlcNAc(b1-2)Man(a1-6)]GalNAc
Method in brief: as §1

B1: PX9961U-pdi-543-24-543 (Parabacteroides distasonis) (protein)
chain: EEPVGEFLPGQVESEENIEGIVTGAYAVLDGYYASDAINSGCSNWQFGDVVSDDAYKGGGGTGDQNQIHLMEIFNANPTGIDFEARWAALYEGIKRCNQAIRLLNGSEVKNKEQRLAEMRFLRGHYYFNLKIIYNQIPWIDETLVDPNEYNKKSNIEFSSDQLWEKILEEFSAAYKVLPESQADYGRPTKMAARAYMAKVYLYQSKWKECLEACDEVIQSGKYELFPDFRNVFLPENDNCSEIIFAIQLSINDGSPNNENGSYGDRLLPPGGPYPVYGFLRPTQNLVNAYKTDVKGLPYNDGKDVSENDYVDVRLDHTLARPNIPFMDVQLYDWTPREASVYGPYSPKKRLVSLNSTYYSPIWPYVNALNFYVIRYADLLLWRAEAAIETGDLETGRKYINMIRERAKNTQHVKTMDQSQDAANYKVGVYDEPFKSKNEAVQALRMERRLEMAHEGIRFFDLVRWGVADEVINAYIAKEKVFRSHLQNAHFVKGKHEYFPIPQSMIDICGTEVMKQNPGY
- glycan array binding signal (z-score) [1]: -0.337
- glycan array binding signal (z-score) [2]: -0.324
- glycan array binding signal (z-score) [3]: 7.29
- glycan array binding signal (z-score) [4]: -0.463
- glycan array binding signal (z-score) [5]: -0.241
- glycan array binding signal (z-score) [6]: 3.47
- glycan array binding signal (z-score) [7]: -0.226
- glycan array binding signal (z-score) [8]: 8.53
- glycan array binding signal (z-score) [9]: -0.379
- glycan array binding signal (z-score) [10]: 4.38
- glycan array binding signal (z-score) [11]: -0.175
- glycan array binding signal (z-score) [12]: 0.287
- glycan array binding signal (z-score) [13]: -0.348
- glycan array binding signal (z-score) [14]: -0.428
- glycan array binding signal (z-score) [15]: 2.13
- glycan array binding signal (z-score) [16]: -0.389
- glycan array binding signal (z-score) [17]: -0.43
- glycan array binding signal (z-score) [18]: 4.42
- glycan array binding signal (z-score) [19]: -0.385
- glycan array binding signal (z-score) [20]: 3.44
- glycan array binding signal (z-score) [21]: 6.31
- glycan array binding signal (z-score) [22]: 3.38
- glycan array binding signal (z-score) [23]: 7.11
- glycan array binding signal (z-score) [24]: -0.178
- glycan array binding signal (z-score) [25]: -0.303
- glycan array binding signal (z-score) [26]: -0.27
- glycan array binding signal (z-score) [27]: -0.253
- glycan array binding signal (z-score) [28]: 0.352
- glycan array binding signal (z-score) [29]: -0.445
- glycan array binding signal (z-score) [30]: -0.415
- glycan array binding signal (z-score) [31]: -0.386
- glycan array binding signal (z-score) [32]: -0.394
- glycan array binding signal (z-score) [33]: -0.432
- glycan array binding signal (z-score) [34]: -0.308
- glycan array binding signal (z-score) [35]: -0.417
- glycan array binding signal (z-score) [36]: -0.489
- glycan array binding signal (z-score) [37]: -0.408
- glycan array binding signal (z-score) [38]: 6.64
- glycan array binding signal (z-score) [39]: -0.408
- glycan array binding signal (z-score) [40]: -0.368
- glycan array binding signal (z-score) [41]: -0.376
- glycan array binding signal (z-score) [42]: 3.69
- glycan array binding signal (z-score) [43]: 1.28
- glycan array binding signal (z-score) [44]: -0.428
- glycan array binding signal (z-score) [45]: -0.347
- glycan array binding signal (z-score) [46]: -0.364
- glycan array binding signal (z-score) [47]: 0.5
